A number with no mark means an inactive call.
Compound: C#CCNC(=O)CCSSCCC(=O)NCCc1ccc(C=O)c(C=O)c1
Assay: lysine labeling ratio R10:1 (500 µM / 50 µM probe), SILAC-ABPP in living cells; higher = lower intrinsic lysine reactivity toward the probe, active = 2 or less
Settings: HeLa; probe concentrations 500 vs 50 µM
Outline: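 With forward and reverse label swaps, light and heavy SILAC HeLa cells, alive and in PBS at room temperature, were exposed to either 500 µM or 50 µM of an alkyne-tagged lysine probe bearing a disulfide link. After mixing, lysates were clicked to biotin-azide, cut with trypsin, pulled down on neutravidin, freed with DTT, alkylated and analysed on a TIMS-TOF Pro by LC-MS/MS. The per-lysine value R is the median over forward and reverse replicates of the filtered median high-probe/low-probe MS1 peptide ratio. It is capped at 20.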

Sequence of UniProt P05556 (P05556 whole entry): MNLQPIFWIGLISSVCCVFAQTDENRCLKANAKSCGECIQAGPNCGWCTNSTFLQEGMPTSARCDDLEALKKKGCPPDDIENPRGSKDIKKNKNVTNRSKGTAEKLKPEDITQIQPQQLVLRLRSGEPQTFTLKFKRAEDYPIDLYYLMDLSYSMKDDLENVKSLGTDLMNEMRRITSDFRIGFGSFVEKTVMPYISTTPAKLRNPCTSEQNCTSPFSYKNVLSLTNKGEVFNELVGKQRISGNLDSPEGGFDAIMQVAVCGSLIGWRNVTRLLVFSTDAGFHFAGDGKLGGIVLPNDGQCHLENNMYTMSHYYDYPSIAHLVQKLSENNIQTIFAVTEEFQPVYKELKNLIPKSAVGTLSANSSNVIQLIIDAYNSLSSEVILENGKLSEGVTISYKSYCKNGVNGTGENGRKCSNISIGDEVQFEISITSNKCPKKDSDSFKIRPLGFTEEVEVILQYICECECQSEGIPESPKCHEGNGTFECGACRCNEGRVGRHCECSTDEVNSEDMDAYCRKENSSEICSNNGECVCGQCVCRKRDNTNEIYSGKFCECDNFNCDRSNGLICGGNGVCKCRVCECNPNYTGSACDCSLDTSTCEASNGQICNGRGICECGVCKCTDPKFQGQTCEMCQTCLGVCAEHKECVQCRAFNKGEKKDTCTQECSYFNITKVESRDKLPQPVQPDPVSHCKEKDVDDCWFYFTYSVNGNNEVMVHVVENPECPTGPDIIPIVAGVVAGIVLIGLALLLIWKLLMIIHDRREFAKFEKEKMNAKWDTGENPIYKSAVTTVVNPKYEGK
Sequence of UniProt Q6YHK3 (Q6YHK3 whole entry): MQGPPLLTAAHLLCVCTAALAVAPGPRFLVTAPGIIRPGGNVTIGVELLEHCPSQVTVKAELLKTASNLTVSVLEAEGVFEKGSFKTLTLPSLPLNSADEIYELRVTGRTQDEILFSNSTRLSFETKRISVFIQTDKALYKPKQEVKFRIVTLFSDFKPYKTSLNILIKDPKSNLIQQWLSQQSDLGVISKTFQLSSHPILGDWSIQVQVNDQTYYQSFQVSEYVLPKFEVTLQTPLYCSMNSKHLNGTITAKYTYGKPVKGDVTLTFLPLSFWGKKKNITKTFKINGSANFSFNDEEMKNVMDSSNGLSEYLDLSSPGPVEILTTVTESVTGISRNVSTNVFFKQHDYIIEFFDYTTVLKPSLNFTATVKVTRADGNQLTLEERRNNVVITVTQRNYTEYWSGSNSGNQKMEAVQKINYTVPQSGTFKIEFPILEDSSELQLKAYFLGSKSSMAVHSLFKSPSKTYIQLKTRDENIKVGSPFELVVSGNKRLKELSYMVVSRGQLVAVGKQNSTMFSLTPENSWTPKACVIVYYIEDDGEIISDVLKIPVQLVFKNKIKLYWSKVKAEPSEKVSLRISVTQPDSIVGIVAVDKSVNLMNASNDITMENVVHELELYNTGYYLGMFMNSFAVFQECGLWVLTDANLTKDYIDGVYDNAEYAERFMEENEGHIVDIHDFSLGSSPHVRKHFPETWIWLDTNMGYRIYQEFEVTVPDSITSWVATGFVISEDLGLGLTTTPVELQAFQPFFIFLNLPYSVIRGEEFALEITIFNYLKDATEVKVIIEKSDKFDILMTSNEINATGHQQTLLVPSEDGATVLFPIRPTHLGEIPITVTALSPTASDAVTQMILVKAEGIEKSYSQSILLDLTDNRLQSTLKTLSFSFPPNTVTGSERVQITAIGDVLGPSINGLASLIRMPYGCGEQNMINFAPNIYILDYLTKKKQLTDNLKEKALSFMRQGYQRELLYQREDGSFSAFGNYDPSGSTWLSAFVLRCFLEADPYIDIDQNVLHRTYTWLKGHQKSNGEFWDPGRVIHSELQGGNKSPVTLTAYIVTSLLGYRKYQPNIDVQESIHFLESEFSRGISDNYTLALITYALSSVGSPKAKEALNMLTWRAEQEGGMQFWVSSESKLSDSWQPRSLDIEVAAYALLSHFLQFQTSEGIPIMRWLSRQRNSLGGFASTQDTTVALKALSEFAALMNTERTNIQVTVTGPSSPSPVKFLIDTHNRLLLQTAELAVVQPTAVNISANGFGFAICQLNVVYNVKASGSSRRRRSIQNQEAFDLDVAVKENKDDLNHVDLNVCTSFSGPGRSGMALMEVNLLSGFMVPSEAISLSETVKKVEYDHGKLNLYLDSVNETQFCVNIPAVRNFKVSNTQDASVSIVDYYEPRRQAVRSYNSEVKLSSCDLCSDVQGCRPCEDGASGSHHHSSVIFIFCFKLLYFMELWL
Sequence of UniProt P23229 (P23229 whole entry): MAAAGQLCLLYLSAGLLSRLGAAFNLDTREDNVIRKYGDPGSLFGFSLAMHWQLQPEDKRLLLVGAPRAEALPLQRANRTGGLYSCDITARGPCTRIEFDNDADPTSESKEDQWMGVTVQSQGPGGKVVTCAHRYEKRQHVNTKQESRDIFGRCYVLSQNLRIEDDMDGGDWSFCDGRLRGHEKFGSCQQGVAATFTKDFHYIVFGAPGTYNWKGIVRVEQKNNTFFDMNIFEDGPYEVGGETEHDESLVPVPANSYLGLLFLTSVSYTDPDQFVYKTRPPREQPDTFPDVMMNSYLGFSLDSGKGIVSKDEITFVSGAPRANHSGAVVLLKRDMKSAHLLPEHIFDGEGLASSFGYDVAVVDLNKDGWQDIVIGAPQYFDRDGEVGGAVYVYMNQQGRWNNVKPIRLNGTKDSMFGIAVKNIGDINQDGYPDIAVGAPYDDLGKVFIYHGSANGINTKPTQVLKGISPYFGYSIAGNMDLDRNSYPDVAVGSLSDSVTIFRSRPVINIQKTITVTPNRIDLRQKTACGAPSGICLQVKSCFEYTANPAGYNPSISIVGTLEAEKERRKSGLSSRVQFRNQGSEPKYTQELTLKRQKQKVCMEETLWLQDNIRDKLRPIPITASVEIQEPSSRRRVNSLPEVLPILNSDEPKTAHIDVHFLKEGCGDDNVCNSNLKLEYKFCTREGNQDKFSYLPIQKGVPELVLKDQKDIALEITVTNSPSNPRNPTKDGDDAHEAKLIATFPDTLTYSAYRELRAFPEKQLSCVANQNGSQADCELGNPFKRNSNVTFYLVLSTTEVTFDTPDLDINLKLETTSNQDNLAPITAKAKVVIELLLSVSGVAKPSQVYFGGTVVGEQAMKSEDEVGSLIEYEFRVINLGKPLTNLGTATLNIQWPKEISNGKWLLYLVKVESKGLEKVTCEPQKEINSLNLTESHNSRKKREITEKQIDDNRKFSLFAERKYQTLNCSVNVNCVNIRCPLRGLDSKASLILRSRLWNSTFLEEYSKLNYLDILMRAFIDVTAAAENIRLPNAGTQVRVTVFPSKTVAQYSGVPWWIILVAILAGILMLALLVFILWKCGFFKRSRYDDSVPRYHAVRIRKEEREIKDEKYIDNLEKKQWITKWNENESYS
Sequence of UniProt P42892 (P42892 whole entry): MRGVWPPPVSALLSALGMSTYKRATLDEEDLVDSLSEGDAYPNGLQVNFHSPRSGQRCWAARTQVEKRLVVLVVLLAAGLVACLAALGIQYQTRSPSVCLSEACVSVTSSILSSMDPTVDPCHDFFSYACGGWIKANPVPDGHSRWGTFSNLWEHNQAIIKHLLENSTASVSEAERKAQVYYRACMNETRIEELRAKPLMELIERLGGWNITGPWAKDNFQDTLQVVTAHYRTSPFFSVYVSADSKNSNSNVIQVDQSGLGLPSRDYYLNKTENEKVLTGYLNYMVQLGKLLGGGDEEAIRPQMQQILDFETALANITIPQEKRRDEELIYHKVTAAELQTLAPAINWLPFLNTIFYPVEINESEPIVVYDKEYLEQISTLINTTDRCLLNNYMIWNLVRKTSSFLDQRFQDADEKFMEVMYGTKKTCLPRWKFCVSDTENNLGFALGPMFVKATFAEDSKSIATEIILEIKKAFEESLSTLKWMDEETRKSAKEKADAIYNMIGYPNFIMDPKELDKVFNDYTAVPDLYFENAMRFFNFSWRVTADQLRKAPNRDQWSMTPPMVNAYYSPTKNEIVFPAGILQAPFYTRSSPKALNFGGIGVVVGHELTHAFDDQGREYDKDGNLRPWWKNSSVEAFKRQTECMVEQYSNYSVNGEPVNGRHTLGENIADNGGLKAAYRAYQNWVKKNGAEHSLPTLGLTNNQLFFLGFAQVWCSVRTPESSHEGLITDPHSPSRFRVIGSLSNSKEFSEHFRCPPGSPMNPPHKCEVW
Sequence of UniProt P15311 (P15311 whole entry): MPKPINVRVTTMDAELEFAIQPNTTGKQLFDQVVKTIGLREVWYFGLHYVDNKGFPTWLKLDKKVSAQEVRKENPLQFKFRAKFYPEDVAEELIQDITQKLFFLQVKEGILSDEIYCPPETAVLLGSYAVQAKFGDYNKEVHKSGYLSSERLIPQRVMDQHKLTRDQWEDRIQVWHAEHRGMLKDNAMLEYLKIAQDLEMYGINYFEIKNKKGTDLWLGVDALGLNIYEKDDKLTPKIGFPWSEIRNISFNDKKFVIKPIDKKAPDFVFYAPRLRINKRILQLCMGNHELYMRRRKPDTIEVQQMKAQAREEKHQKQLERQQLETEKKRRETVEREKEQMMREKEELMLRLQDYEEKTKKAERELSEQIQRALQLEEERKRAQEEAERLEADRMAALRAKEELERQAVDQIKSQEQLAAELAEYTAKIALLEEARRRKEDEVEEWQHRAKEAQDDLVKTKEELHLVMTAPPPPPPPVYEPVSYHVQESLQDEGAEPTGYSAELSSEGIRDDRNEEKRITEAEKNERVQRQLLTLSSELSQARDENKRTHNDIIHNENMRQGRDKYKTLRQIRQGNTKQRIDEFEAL
Sequence of UniProt P61769 (P61769 whole entry): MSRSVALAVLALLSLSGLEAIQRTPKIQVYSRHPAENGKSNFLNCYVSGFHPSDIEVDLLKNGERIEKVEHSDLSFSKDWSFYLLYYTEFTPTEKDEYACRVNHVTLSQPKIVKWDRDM
Sequence of UniProt Q99497 (Q99497 whole entry): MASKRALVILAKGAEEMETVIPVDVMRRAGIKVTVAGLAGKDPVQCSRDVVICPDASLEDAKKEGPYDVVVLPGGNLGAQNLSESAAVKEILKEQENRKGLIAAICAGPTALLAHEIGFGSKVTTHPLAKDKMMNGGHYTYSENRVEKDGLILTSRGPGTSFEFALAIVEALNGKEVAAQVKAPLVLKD

Target	lysine labeling ratio R10:1
SMC2 (lysine site: K222) (UniProt O95347)	1.74 (active)
FLNB (lysine site: K960) (UniProt O75369)	1.54 (active)
CD109 (lysine site: K1018) (UniProt Q6YHK3)	1.99 (active)
SSBP1 (lysine site: K81) (UniProt Q04837)	4.93
CD109 (lysine site: K952) (UniProt Q6YHK3)	0.643 (active)
ECE1 (lysine site: K401) (UniProt P42892)	2.77
ITGA5 (lysine site: K965) (UniProt P08648)	0.705 (active)
HSP90AB1 (lysine site: K624) (UniProt P08238)	7.02
UniProt Q9UHA4 (lysine site: K12)	3.79
YBX1 (lysine site: K137) (UniProt P67809)	7.5
ITGA3 (lysine site: K161) (UniProt P26006)	5.16
EZR (lysine site: K344) (UniProt P15311)	7.1
PVR (lysine site: K144) (UniProt P15151)	4.25
MARS (lysine site: K729) (UniProt P56192)	1.58 (active)
RPS3 (lysine site: K62) (UniProt P23396)	3.22
ITGB1 (lysine site: K100) (UniProt P05556)	10.5
UniProt P16144 (lysine site: K46)	10.1
SPTBN1 (lysine site: K997) (UniProt Q01082)	2.87
UniProt P61077 (lysine site: K8)	3.43
UniProt P62826 (lysine site: K134)	4.19

Target	lysine labeling ratio R10:1
AHNAK (lysine site: K134) (UniProt Q09666)	1.99 (active)
UniProt P62195 (lysine site: K55)	2.19
RPLP2 (lysine site: K25) (UniProt P05387)	2.1
VIM (lysine site: K168) (UniProt P08670)	3.85
ITGA6 (lysine site: K569) (UniProt P23229)	2.54
TCP1 (lysine site: K126) (UniProt P17987)	2.14
ITGB1 (lysine site: K107) (UniProt P05556)	1.41 (active)
PLXNA2 (lysine site: K542) (UniProt O75051)	1.9 (active)
MSN (lysine site: K3) (UniProt P26038)	8.6
PARK7 (lysine site: K188) (UniProt Q99497)	1.98 (active)
GALNT7 (lysine site: K648) (UniProt Q86SF2)	1.92 (active)
RPLP0 (lysine site: K106) (UniProt P05388)	0.868 (active)
LRP8 (lysine site: K420) (UniProt Q14114)	0.962 (active)
SPTAN1 (lysine site: K2184) (UniProt Q13813)	5.14
SLC4A2 (lysine site: K975) (UniProt P04920)	2.29
UniProt P07437 (lysine site: K58)	2.92
B2M (lysine site: K114) (UniProt P61769)	15.6
P30462 (lysine site: K210) (UniProt P01889)	2.33
ITGA6 (lysine site: K310) (UniProt P23229)	1.72 (active)
PLXNB2 (lysine site: K322) (UniProt O15031)	0.663 (active)
